Measurements from PubChem BioAssay (Tox21).
Inconclusive results are not listed. Activity calls are given as the source filed them. Unless noted, calls follow the shape of the dose curve; as a rule, active = well fitted curve in the direction sought with a large enough effect in the repeat runs; inconclusive = weak or mixed curves; inactive = no such curve, though single readings can be large; an effect the other way counts as inactive or inconclusive.

What was measured:
[1] = qHTS assay to identify aromatase inhibitors - cell viability counter screen (AID 743084);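 also: cells stimulated with testosterone during compound exposure; nearly all actives have a fitted effect of over 55% in size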
[2] = biological target: Aryl hydrocarbon receptor (Homo sapiens) (UniProt P35869); test: qHTS assay to identify small molecule that activate the aryl hydrocarbon receptor (AhR) signaling pathway (AID 743085);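 also: HG2L7.5c1 human HepG2 liver cells with stably integrated DRE-driven firefly reporter; series mostly up to about 70 µM; nearly all actives have a fitted effect of over 15% in size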
Chain of Aryl hydrocarbon receptor (Homo sapiens) (P35869 whole entry, looked up): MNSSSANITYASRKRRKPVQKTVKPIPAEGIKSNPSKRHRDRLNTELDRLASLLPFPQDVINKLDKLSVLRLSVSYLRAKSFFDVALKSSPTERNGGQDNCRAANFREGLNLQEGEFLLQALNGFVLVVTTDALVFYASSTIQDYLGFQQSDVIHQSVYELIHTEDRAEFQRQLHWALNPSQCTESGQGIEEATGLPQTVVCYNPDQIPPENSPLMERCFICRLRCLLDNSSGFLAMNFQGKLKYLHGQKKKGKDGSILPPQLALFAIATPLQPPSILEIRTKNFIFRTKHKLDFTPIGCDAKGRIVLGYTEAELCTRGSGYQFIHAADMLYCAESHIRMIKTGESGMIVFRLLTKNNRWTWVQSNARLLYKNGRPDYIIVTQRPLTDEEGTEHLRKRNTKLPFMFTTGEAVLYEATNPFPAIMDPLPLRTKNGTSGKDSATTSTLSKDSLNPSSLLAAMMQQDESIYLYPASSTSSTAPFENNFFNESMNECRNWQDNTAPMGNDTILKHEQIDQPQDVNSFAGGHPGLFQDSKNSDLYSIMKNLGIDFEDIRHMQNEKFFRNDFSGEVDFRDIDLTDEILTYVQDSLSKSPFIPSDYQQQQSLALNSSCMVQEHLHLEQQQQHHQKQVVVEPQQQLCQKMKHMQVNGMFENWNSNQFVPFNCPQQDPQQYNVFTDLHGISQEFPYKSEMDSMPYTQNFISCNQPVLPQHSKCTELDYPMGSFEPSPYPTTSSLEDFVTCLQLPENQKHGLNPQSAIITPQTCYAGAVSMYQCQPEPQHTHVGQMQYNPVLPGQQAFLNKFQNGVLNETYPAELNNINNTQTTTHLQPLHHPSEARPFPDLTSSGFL
Outline: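 Steps: seed HepG2-AhR-luc cells; allow 5 h at 37C; pin-transfer test compound or vehicle; incubate 24 h at 37C; add viability dye (30 min, 37C) and read fluorescence; add luciferase substrate (30 min, RT) and read luminescence.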

[3] = qHTS assay to identify small molecule that activate the aryl hydrocarbon receptor (AhR) signaling pathway - cell viability counter screen (AID 743086);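 also: HepG2 liver cells carrying the AhR DRE luciferase reporter; series mostly up to about 70 µM; nearly all actives have a fitted effect of over 45% in size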
Outline: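 HepG2-AhR-luc (HG2L7.5c1) cells, 4000/well, were preincubated 5 h at 37C, exposed to compound in qHTS format for 24 hr at 37C, then given CellTiter-Fluor for 30 min; viability was read as fluorescence in the reporter wells.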

[4] = biological target: Peroxisome proliferator-activated receptor gamma (Homo sapiens) (UniProt P37231); test: qHTS assay to identify small molecule agonists of the peroxisome proliferator-activated receptor gamma (PPARg) signaling pathway (AID 743094; active = well fitted activation curve with a large enough effect in the signal ratio in the repeat runs, not every such curve was filed as active; the % refers to the signal ratio)
Chain of Peroxisome proliferator-activated receptor gamma (Homo sapiens) (P37231 whole entry, looked up): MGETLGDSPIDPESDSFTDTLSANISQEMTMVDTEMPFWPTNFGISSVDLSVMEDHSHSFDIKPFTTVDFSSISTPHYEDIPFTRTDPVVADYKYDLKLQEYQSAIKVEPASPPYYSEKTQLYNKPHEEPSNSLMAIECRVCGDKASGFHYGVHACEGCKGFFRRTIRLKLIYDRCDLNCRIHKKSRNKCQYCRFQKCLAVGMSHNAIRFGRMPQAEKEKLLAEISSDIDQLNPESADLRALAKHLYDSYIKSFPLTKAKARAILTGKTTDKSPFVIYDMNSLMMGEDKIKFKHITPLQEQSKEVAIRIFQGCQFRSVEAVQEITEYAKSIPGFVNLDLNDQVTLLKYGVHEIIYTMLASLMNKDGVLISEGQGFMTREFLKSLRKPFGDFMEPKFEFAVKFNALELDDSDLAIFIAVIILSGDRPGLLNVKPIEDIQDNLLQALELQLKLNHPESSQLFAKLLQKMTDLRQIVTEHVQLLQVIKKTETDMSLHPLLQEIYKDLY
Outline: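 Following 5 h plating at 37C, PPARg-bla HEK293H cells receive compound or DMSO for 17 h; fluorescence intensity is recorded after LiveBLAzer B/G loading for 1 h at room temperature.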

[5] = biological target: Peroxisome proliferator-activated receptor gamma (Homo sapiens) (UniProt P37231); test: qHTS assay to identify small molecule antagonists of the peroxisome proliferator-activated receptor gamma (PPARg) signaling pathway (AID 743191; calls by dose curve; also: series mostly up to about 63 µM; nearly all actives have a fitted effect of over 30% in size)
Outline: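 GeneBLAzer PPARg UAS-bla HEK293H cells carrying a UAS-driven beta-lactamase reporter were plated at 3000 cells/well, preincubated 5 h at 37C, then given compound for 17 h at 37C; LiveBLAzer B/G FRET substrate was read after 1 h at room temperature.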

[6] = qHTS assay to identify small molecule antagonists of the peroxisome proliferator-activated receptor gamma (PPARg) signaling pathway - cell viability counter screen (AID 743194); also: nearly all actives have a fitted effect of over 55% in size
Outline: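 PPARg-UAS-bla HEK293H cells were plated, rested 5 h at 37 C, then treated with compounds plus rosiglitazone (50 nM final) for 17 h at 37 C; viability was then read by CellTiter-Glo luminescence after 30 min at room temperature.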

[7] = qHTS assay for small molecule agonists of the antioxidant response element (ARE) signaling pathway (AID 743202; active = well fitted activation curve with a large enough effect in the signal ratio in the repeat runs, not every such curve was filed as active; the % refers to the signal ratio)
Outline: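 Read-out: LiveBLAzer B/G FRET substrate fluorescence after 2 h at room temperature, following 16 h compound treatment at 37 C of HepG2 cells carrying an ARE-driven beta-lactamase reporter.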

[8] = qHTS assay for small molecule activators of the heat shock response signaling pathway - cell viability counter screen (AID 743209); also: nearly all actives have a fitted effect of over 50% in size
Outline: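 Counter screen for cytotoxicity in HeLa HSE-bla reporter cells. Treatment was 5 h at 37 C; viability was detected by luminescent ATP assay (CellTiter-Glo) in the same wells as the beta-lactamase read.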

[9] = qHTS assay for small molecule activators of the heat shock response signaling pathway (AID 743210; active = well fitted activation curve with a large enough effect in the signal ratio in the repeat runs, with a control signal flat, not every such curve was filed as active; the % refers to the signal ratio; also: series mostly up to about 63 µM)
Outline: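 HSE-bla HeLa cells (beta-lactamase reporter under heat shock response elements) were exposed to compounds for 5 h at 37 C, then loaded with LiveBLAzer B/G FRET substrate for 2.5 h at room temperature before fluorescence reading.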

[10] = qHTS assay to identify small molecule agonists of the peroxisome proliferator-activated receptor delta (PPARd) signaling pathway - cell viability counter screen (AID 743211); also: nearly all actives have a fitted effect of over 55% in size
Outline: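 Viability of GeneBLAzer PPARd UAS-bla HEK293H cells was assessed after 17 h compound incubation at 37C, using CellTiter-Glo reagent added after the reporter read and luminescence recorded 30 min later.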

[11] = biological target: Peroxisome proliferator-activated receptor delta (Homo sapiens) (UniProt Q03181); test: qHTS assay to identify small molecule agonists of the peroxisome proliferator-activated receptor delta (PPARd) signaling pathway (AID 743212; calls by dose curve)
Chain of Peroxisome proliferator-activated receptor delta (Homo sapiens) (Q03181 whole entry, looked up): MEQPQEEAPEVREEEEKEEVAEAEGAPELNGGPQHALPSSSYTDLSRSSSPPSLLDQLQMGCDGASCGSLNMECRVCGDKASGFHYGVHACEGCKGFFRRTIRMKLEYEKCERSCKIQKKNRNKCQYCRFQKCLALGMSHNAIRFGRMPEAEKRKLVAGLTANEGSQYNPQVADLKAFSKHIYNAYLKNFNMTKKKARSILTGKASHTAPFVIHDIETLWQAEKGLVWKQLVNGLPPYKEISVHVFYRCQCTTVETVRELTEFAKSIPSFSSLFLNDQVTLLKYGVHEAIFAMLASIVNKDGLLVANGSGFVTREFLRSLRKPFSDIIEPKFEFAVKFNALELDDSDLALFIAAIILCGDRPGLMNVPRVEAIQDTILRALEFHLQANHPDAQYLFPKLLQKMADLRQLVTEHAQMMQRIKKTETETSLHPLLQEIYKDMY
Outline: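 GeneBLAzer PPARd UAS-bla HEK293H cells (beta-lactamase reporter under UAS control), plated and rested 5 h at 37 C, then exposed to compounds in DMSO at 37 C; LiveBLAzer B/G FRET substrate added, 2 h room temperature, fluorescence read.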

[12] = qHTS assay to identify small molecule antagonists of the peroxisome proliferator-activated receptor delta (PPARd) signaling pathway - cell viability counter screen (AID 743213); also: nearly all actives have a fitted effect of over 50% in size
Outline: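 Cytotoxicity counter screen: CellTiter-Glo luminescence read 30 min after addition, in the same wells as the reporter assay. There, PPARd UAS-bla HEK293H cells (3000/well) were treated 17 h at 37 C with compound and 300 nM L165041.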

[13] = biological target: Peroxisome proliferator-activated receptor delta (Homo sapiens) (UniProt Q03181); test: qHTS assay to identify small molecule antagonists of the peroxisome proliferator-activated receptor delta (PPARd) signaling pathway (AID 743215; active = well fitted inhibition curve with a large enough effect in the signal ratio in the repeat runs, not every such curve was filed as active; the % refers to the signal ratio;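 also: cells stimulated with agonist L165041 at 300 nM final during compound exposure; series mostly up to about 62 µM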)
Outline: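 With L165041 present at 300 nM final, compounds were incubated 17 h at 37 C on PPARd UAS-bla HEK293H cells. A FRET-based beta-lactamase substrate was then applied for 2 h at room temperature and fluorescence intensity recorded.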

[14] = qHTS assay to identify small molecule antagonists of the farnesoid-X-receptor (FXR) signaling pathway - cell viability counter screen (AID 743221; active = well fitted cell-killing curve with a large enough effect in the repeat runs, not every such curve was filed as active; also: nearly all actives have a fitted effect of over 50% in size)
Outline: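 Quantitative HTS of the Tox21 10K library run in parallel with the beta-lactamase reporter read. HEK 293T cells carrying a UAS-driven bla reporter got compound and 50 uM CDCA (final) for 16 h; ATP-based luminescence followed.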

[15] = biological target: Vitamin D3 receptor (Homo sapiens) (UniProt P11473); test: qHTS assay to identify small molecule agonists of the vitamin D receptor (VDR) signaling pathway (AID 743222; calls by dose curve)
Chain of Vitamin D3 receptor (Homo sapiens) (P11473 whole entry, looked up): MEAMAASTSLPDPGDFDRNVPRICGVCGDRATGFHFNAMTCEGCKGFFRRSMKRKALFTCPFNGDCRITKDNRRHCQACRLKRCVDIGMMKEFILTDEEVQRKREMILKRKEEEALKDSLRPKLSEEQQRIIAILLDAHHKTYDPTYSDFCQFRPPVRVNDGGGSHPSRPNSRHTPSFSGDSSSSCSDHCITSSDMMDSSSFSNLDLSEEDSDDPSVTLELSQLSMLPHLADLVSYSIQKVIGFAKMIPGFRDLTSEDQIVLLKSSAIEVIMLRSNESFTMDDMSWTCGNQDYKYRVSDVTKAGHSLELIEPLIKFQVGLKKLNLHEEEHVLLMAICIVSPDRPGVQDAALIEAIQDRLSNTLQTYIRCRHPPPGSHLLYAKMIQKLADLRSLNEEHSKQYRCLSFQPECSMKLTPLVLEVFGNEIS
Outline: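 VDR-bla cells were seeded, left 4 h, treated with compounds in DMSO for 16 h, incubated 2 h at RT with B/G FRET substrate, and read for fluorescence.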

[16] = biological target: Vitamin D3 receptor (Homo sapiens) (UniProt P11473); test: qHTS assay to identify small molecule antagonists of the vitamin D receptor (VDR) signaling pathway (AID 743223; active = well fitted inhibition curve with a large enough effect in the signal ratio in the repeat runs, not every such curve was filed as active; the % refers to the signal ratio)
Outline: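 Fluorescence from LiveBLAzer B/G FRET substrate, read after 2 h at room temperature, reflects beta-lactamase reporter activity in VDR-bla cells treated 16 h at 37C with compounds and agonist 1alpha,25-dihydroxyvitamin D3 (3 nM final).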

[17] = qHTS assay to identify small molecule agonists of the farnesoid-X-receptor (FXR) signaling pathway - cell viability counter screen (AID 743218); also: nearly all actives have a fitted effect of over 45% in size
Outline: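 After 16 h at 37 C with test compounds, FXR-bla HEK 293T cells were given LiveBLAzer B/G substrate for 2 h at RT and then CellTiter-Glo; luminescence was taken after 30 min.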

[18] = qHTS assay for small molecule agonists of the antioxidant response element (ARE) signaling pathway - cell viability counter screen (AID 743203; calls by dose curve; also: nearly all actives have a fitted effect of over 55% in size)
Outline: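 Compounds in DMSO were pinned onto ARE-bla HepG2 cells plated 5 hrs earlier at 2,000 cells/well. Sixteen hours later at 37C/5% CO2, CellTiter-Glo was added and luminescence measured after 30 min at room temperature.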

[19] = biological target: Bile acid receptor (Homo sapiens) (UniProt Q96RI1); test: qHTS assay to identify small molecule antagonists of the farnesoid-X-receptor (FXR) signaling pathway (AID 743217; active = well fitted inhibition curve with a large enough effect in the signal ratio in the repeat runs, not every such curve was filed as active; the % refers to the signal ratio)
Chain of Bile acid receptor (Homo sapiens) (Q96RI1 whole entry, looked up): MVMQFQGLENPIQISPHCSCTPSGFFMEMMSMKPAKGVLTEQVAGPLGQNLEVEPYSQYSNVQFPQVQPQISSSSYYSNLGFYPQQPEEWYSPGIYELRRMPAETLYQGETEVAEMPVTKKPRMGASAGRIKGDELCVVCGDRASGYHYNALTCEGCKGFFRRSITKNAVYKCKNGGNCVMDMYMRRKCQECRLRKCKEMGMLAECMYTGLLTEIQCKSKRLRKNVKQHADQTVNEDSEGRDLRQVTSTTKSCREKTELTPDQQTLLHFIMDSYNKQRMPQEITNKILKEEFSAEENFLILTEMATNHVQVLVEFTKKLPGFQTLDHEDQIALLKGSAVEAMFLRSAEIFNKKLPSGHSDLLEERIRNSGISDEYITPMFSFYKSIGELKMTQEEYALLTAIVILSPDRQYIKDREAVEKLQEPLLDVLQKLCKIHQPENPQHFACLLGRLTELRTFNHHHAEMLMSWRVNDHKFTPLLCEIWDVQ
Outline: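 In this cell-based antagonist screen, inhibition of CDCA-driven (50 uM final) UAS-beta-lactamase expression in HEK 293T cells was measured by FRET fluorescence following 16 h compound exposure at 37 °C.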

[20] = biological target: Bile acid receptor (Homo sapiens) (UniProt Q96RI1); test: qHTS assay to identify small molecule agonists of the farnesoid-X-receptor (FXR) signaling pathway (AID 743220; active = well fitted activation curve with a large enough effect in the signal ratio in the repeat runs, not every such curve was filed as active; the % refers to the signal ratio)
Outline: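 Beta-lactamase reporter under UAS control in GeneBLAzer FXR HEK 293T cells (5000/well) measured with LiveBLAzer FRET substrate after 2 h at room temperature. Compound exposure lasted 16 h at 37C.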

Measured: Potency

Cc1c(NC(C)C)c(=O)n(-c2ccccc2)n1C
inactive: [1] | [2] | [3] | [4] | [5] | [6] | [7] | [8] | [9] | [10] | [11] | [12] | [13] | [14] | [15] | [16]

Nc1ccccc1S(=O)(=O)O
inactive: [1] | [2] | [3] | [4] | [5] | [6] | [7] | [8] | [9] | [10] | [11] | [12] | [13] | [17] | [14] | [15] | [16]

C1CN(CCOCCN2CCOCC2)CCO1
inactive: [1] | [2] | [3] | [4] | [5] | [7] | [8] | [9] | [10] | [11] | [12] | [14] | [15] | [16]

CCCC(=O)O[C@]1(C(=O)CO)CC[C@H]2[C@@H]3CCC4=CC(=O)CC[C@]4(C)[C@H]3[C@@H](O)C[C@@]21C
inactive: [1] | [2] | [3] | [4] | [5] | [6] | [18] | [8] | [9] | [10] | [11] | [17] | [14] | [15]

CCCCCCCCCCCC
inactive: [1] | [2] | [3] | [4] | [5] | [6] | [18] | [8] | [10] | [12] | [17] | [14]

O=C1CCCN1C1CCCCC1
inactive: [1] | [2] | [3] | [4] | [5] | [6] | [18] | [8] | [9] | [10] | [12] | [19] | [17] | [20] | [14] | [15] | [16]

O=C(CCCN1CCN(c2ccccn2)CC1)c1ccc(F)cc1
inactive: [1] | [2] | [3] | [4] | [5] | [6] | [18] | [8] | [9] | [10] | [11] | [12] | [14] | [15] | [16]

CCCCCCCCCCCCN(CCCCCCCCCCCC)CCCCCCCCCCCC
inactive: [1] | [2] | [3] | [4] | [5] | [7] | [18] | [8] | [9] | [10] | [11] | [12] | [13] | [17] | [14] | [15] | [16]

CC[N+](C)(C)c1cccc(O)c1
inactive: [1] | [2] | [3] | [4] | [5] | [7] | [18] | [8] | [9] | [10] | [11] | [12] | [19] | [17] | [20] | [14]
